{"source": "PubChem BioAssay (NCI)", "note": "About 83,000 compounds went through this panel and 20% of them were active in at least one assay; those are over-represented in the sample as a whole.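 Activity criterion: percent growth below 10, measured after cells in 96-well plates were exposed to a single compound concentration for 48 hours.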 Calls of active or inactive are those of the source."}
{"test_system": "BT-549 breast", "experiment": "NCI-60 one-dose screen, 48 h (100 = growth as untreated, 0 = no growth, -100 = all killed)", "conditions": "1 µM", "method": "(§1) Growth inhibition of the BT-549 human tumor cell line is measured as a screen for anti-cancer activity. Cells are grown in 96 well plates and exposed to the test compound for 48 hours. Compounds are tested at a single concentration, which is 10^-5 M for most compounds. The reported endpoint is percent growth (GI% or GIPRCNT), where numbers from 0 - 100% represent growth inhibition, and numbers from -100% - 0 represent cell death. For example, a value of 40 represents 60% growth inhibition. A value of 0 means no net growth occurred over the course of the experiment. A value of -40 indicates 40% of cells at the beginning of the experiment died by the end of the experiment. A value of -100 means all cells are dead at the end of the experiment.\n(§2) NCI-60 Human Tumor Cell Lines Screen was performed using the standard one-dose NCI protocol, which is described in more detail at https://dtp.cancer.gov/discovery_development/nci-60/default.htm.\n(§3) Compounds with GIPRCNT values below 10 were considered active. Activity score was based on GIPRCNT using the following formula: […]\n(§4) Score is 0 for GIPRCNT values of 100 or above, 50 for GIPRCNT values of 0, and 100 for GIPRCNT values of -100."}
{"smiles": "CC/C(=C(/c1ccc(O)cc1)c1ccc(OCCN(C)C(=O)COCCOCCNC(=O)Cc2ccc3c(c2)CN([C@@H]2CCC(=O)NC2=O)C3=O)cc1)c1ccccc1", "growth": "-20.3% (active)"}
{"test_system": "BT-549 breast", "experiment": "NCI-60 one-dose screen, 48 h (100 = growth as untreated, 0 = no growth, -100 = all killed)", "conditions": "10 µM", "method": "as §1, §2, §3, §4"}
{"smiles": "CC/C(=C(/c1ccc(O)cc1)c1ccc(OCCN(C)C(=O)COCCOCCNC(=O)Cc2ccc3c(c2)CN([C@@H]2CCC(=O)NC2=O)C3=O)cc1)c1ccccc1", "growth": "-26% (active)"}
{"test_system": "BT-549 breast", "experiment": "NCI-60 one-dose screen, 48 h (100 = growth as untreated, 0 = no growth, -100 = all killed)", "conditions": "10 µM unless noted", "method": "as §1, §2, §3, §4"}
{"smiles": "Cn1cc(-c2cc(N)n3nc(-c4c[nH]c5ccc(Cl)cc45)cc3n2)c2cccnc21", "growth": "-77.1% (active)"}
{"smiles": "C[C@@H](Nc1c(C#N)cnc2ccc(-c3cnc4[nH]ncc4c3)cc12)c1ccccc1", "growth": "-21.7% (active)"}
{"smiles": "CN(C)c1nc(NCCNS(=O)(=O)c2ccc(C(=O)/C=C/c3ccc(F)cc3)cc2)nc(N2CCOCC2)n1", "growth": "-24.8% (active)"}
{"smiles": "CN(C)c1nc(NCCNS(=O)(=O)c2ccc(C(=O)/C=C/c3ccc(Cl)cc3)cc2)nc(N2CCOCC2)n1", "growth": "12.8% (inactive)"}
{"smiles": "O=c1[nH]c2ccccc2cc1COc1ccc(Nc2nccc(-c3ccc(Cl)cc3)n2)cc1", "growth": "99.3% (inactive)"}
{"smiles": "COc1ccc(NC(=O)CSc2nnc(-c3ccc(-c4nc5ccccc5[nH]4)cc3)o2)cc1", "growth": "27.3% (inactive)"}
{"smiles": "Cc1ccc(C2CC(c3ccc(NC(=O)Nc4ccccc4)cc3)=NN2c2ccc(S(C)(=O)=O)cc2)cc1", "note": "(stereo not given)", "growth": "-32.8% (active)"}
{"smiles": "N#C/C(=C/c1ccc([N+](=O)[O-])cc1)c1nnc(NC(=O)c2ccc(-n3c(=O)[nH]c4ccccc4c3=O)cc2)s1", "growth": "107% (inactive)"}
{"smiles": "O=C1/C(=C/C=C/c2ccco2)SC(=S)N1CC(=S)C1C=CS(=O)(=O)C1", "note": "(stereo not given)", "growth": "88.1% (inactive)"}
{"smiles": "O=C(NNC(=S)NC(=O)c1ccccc1)c1ccc(OCc2nc3ccc(Cl)cc3[nH]2)cc1", "growth": "-51.8% (active)"}
{"smiles": "CC1=C(C(=O)OCc2ccccc2)C(c2ccc(N(C)C)cc2)n2c(nc3ccccc32)N1", "note": "(stereo not given)", "growth": "82.8% (inactive)"}
{"smiles": "CCCCCCCCc1ccc(C(=O)Nc2cccc(O)c2)cc1", "growth": "51.2% (inactive)"}
{"smiles": "COc1ccc(NC(=O)CSc2nnc(-c3ccc(-c4nc5ccc(Cl)cc5[nH]4)cc3)o2)cc1", "growth": "4.02% (active)"}
{"smiles": "CN1CCN(C(=O)Oc2cc3c(c4ccccc24)[C@H](CCl)CN3C(=O)c2cc3cc(OCCCN4CCC4)ccc3[nH]2)[C@@H]2CSSC[C@H]21", "growth": "-49.8% (active)"}
{"smiles": "CC[C@]12C=CCN3CC[C@@]4(c5ccc(OC)cc5N(C)[C@H]4[C@@](O)(C(=O)OC)[C@@H]1OC(=O)CCC[P+](c1ccc(OC)cc1)(c1ccc(OC)cc1)c1ccc(OC)cc1)[C@@H]32", "growth": "-96.6% (active)"}
{"smiles": "COc1ccc(/C=C/c2nc3ccccc3c(=O)n2CC(=O)Nc2ccccc2)cc1", "growth": "98.5% (inactive)"}
{"smiles": "COc1ccc(-n2c(NC(=O)N3CCN(C)CC3)c(C#N)c3ccccc32)cc1", "growth": "57.7% (inactive)"}
{"smiles": "C/C(=N\\Nc1ccc(S(N)(=O)=O)cc1)c1cnn(-c2cc(=O)[nH]c3ccc(Br)cc23)c1C", "growth": "37.7% (inactive)"}
{"smiles": "Cc1ccc(-c2cc(-c3ccccc3)[nH]c(=O)c2C#N)cc1", "growth": "88.5% (inactive)"}
{"smiles": "COC(=O)c1c(C(=O)OC)c2ccc3c4ccccc4ccc3n2c1C(=O)OC", "growth": "113% (inactive)"}
{"smiles": "N#Cc1ccc(C(=O)NNC(=O)CSc2nc3sc4c(c3c(=O)n2-c2ccc(Cl)cc2)CCCC4)cc1", "growth": "22.7% (inactive)"}
{"smiles": "COc1cc(C=O)ccc1OC(=O)c1cc(-c2ccc(C)cc2)n(-c2ccc(S(C)(=O)=O)cc2)n1", "growth": "126% (inactive)"}
{"smiles": "COc1ccc2[nH]c(O)c(N=Nc3nc(-c4ccccc4)cs3)c2c1", "growth": "50.2% (inactive)"}
{"smiles": "CCCCN1C(=O)/C(=C\\C(=O)c2cc3ccccc3oc2=O)c2ccccc21", "growth": "48% (inactive)"}
{"smiles": "O=C1NC(=S)/C(=C/c2cn(-c3ccccc3)nc2-c2ccccc2)S1", "growth": "-9.85% (active)"}
{"smiles": "COc1cc(C2CC(c3ccc(Cl)cc3)=Nc3c(N)nc(N)nc3N2)ccc1Oc1nc(Nc2ccc(F)cc2)nc(N(C)C)n1", "note": "(stereo not given)", "growth": "62.4% (inactive)"}
{"smiles": "O=C(CSc1nc2ccccc2c(=O)[nH]1)Nc1ccccc1C(=O)O", "growth": "103% (inactive)"}
{"smiles": "Cn1cc(-c2cc3nc(-c4cn(C)c5ncccc45)cc(N)n3n2)c2cc(F)ccc21", "growth": "35.4% (inactive)"}
{"smiles": "NCCCCn1c(SCCc2c[nH]c3ccccc23)nnc1-c1ccc2ccccc2n1", "growth": "54.5% (inactive)"}
{"smiles": "Cc1cccc(C)c1Nc1nnc(-c2c[nH]c3ccccc23)o1", "growth": "105% (inactive)"}
{"smiles": "COc1ccc(C(=O)NNC(=O)CSc2nc3sc4c(c3c(=O)n2-c2ccc(Cl)cc2)CCCC4)cc1", "growth": "34.5% (inactive)"}
{"smiles": "Cc1nn(-c2ccccc2)c2nc(C)n(CC(=O)N/N=C/c3ccccc3O)c(=O)c12", "growth": "37.2% (inactive)"}
{"smiles": "Cc1ccc2nc(SCc3ccccc3F)n(-c3ccccc3)c(=O)c2c1", "growth": "107% (inactive)"}
{"smiles": "Cc1ccc(C(C)C)cc1Oc1cccc(-c2c(-c3ccc(C(F)(F)F)cc3)ncn2C2CCNCC2)n1", "growth": "-98.6% (active)"}
{"smiles": "CC(C)CN1C(=O)/C(=C\\C(=O)c2cc3ccccc3oc2=O)c2ccccc21", "growth": "111% (inactive)"}
{"smiles": "O=C(c1cc2cc(OCCCN3CCC3)ccc2[nH]1)N1C[C@@H](CCl)c2c1cc(OCc1ccccc1)c1ccccc21", "growth": "-48% (active)"}
{"smiles": "Clc1ccc(-c2nc3c4c(-c5ccccc5)c(-c5ccccc5)n(Cc5ccccc5)c4ncn3n2)cc1", "growth": "-28.4% (active)"}
{"smiles": "COc1ccc(-c2nc3ccccc3n2CC(=O)N=Nc2c(O)[nH]c3ccc(OC)cc23)cc1", "growth": "20.5% (inactive)"}
